Where “and” joins values, the source holds several entries; their conditions need not be identical. Equal entries are not always repeated. Inconclusive results are not listed. Entries that show only a call come without a potency. Some structures have more than one record in an assay (separate samples or runs), and their calls can disagree. Calls of active or inactive are those of the source. Unless noted, calls come from the whole dose curve.
What was measured:
[1] = Primary qHTS for Huh7 cytotoxicity: counterscreen for inhibitors of MERS-S pseudotyped particle cell entry (AID 1479147); conditions: outcome: dose series up to 57.1 µM unless noted
[2] = Primary qHTS for inhibitors of MERS-S pseudo-typed particle cell entry (AID 1479149); conditions: outcome: dose series up to 57.1 µM unless noted; note: nearly all actives have a fitted effect of over 60% in size
[3] = Primary qHTS for Vero E6 cytotoxicity: counterscreen for inhibitors of SARS-S pseudo-typed particle cell entry (AID 1479150); conditions: outcome: dose series up to 57.1 µM unless noted
[4] = Cytotoxicity counterscreen for inhibitors of SARS-CoV-2 cell entry (AID 1645845); conditions: outcome: dose series up to 57.1 µM unless noted; note: nearly all actives have a fitted effect of over 50% in size
Outline: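 Expi293F/hACE2 cells seeded overnight; cpd pin-transferred in DMSO, 1 h preincubation, + media, 48 h 37 C 5% CO2; ATPLite 1step luminescence; normalized to cells and no cells.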

[5] = Primary qHTS to identify inhibitors of SARS-CoV-2 cell entry (AID 1645846); conditions: SARS-CoV-2 pseudovirus cell entry assay, luminescence; note: nearly all actives have a fitted effect of over 45% in size; note: potency is the fitted concentration of half-maximal effect
Outline: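 HEK293 cells stably expressing human ACE2, pre-treated 1 h with compound, then infected with MLV particles pseudotyped with Wuhan-Hu-1 spike (C-terminal 19-aa truncation). Luciferase luminescence after 48 h at 37 °C, normalised to spike PP and bald PP.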

[6] = target: Glutathione peroxidase 1 (Homo sapiens) (UniProt P07203); assay: Primary qHTS Assay for Inhibitors of Recombinant Selenoprotein Glutathione Peroxidase 1 (GPX1) (AID 1845191; active = well fitted inhibition curve with a large enough effect; note: nearly all actives have a fitted effect of over 65% in size)
Outline: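 Recombinant GPX1 (10 nM final) was preincubated with compound for 30 min at room temperature, then reacted with 1 mM GSH, 0.5 mM CHP, 0.5 mM NADPH and 100 nM glutathione reductase; NADPH fluorescence (340/450 nm) was read at 0 and 15 min.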

[7] = target: Bile acid receptor (Homo sapiens) (UniProt Q96RI1); assay: qHTS assay for small molecule agonists of farnesoid X receptor signaling (AID 588527); conditions: HEK293T FXR-UAS-bla, beta-lactamase ratio, 16 h; stronger effect = higher value
Outline: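 FXR-UAS-bla HEK293T cells (10% dialyzed FBS) preincubated 5-7 h at 37 C, then compounds at up to 92 uM for 16 h at 37 C. CCF4 beta-lactamase read-out after 2 h RT. Normalized to chenodeoxycholic acid (100 uM) and DMSO; Hill fit gave EC50 and efficacy.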

[8] = target: Peroxisome proliferator-activated receptor delta (Homo sapiens) (UniProt Q03181); assay: qHTS assay for small molecule agonists of peroxisome proliferator-activated receptor delta signaling (AID 588534)
Outline: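 Cells carrying a PPAR-delta beta-lactamase reporter were treated with compounds for 18 h at 37 °C in agonist mode. CCF4 fluorescence was read after 2 h; EC50 and efficacy from Hill fits.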

[9] = activity change, negative = inhibition: at 57.1 µM (top of the series) unless noted, outcome: at 57.1 µM (top of the series) unless noted

Sequence of Bile acid receptor (Homo sapiens) (Q96RI1 whole entry, looked up): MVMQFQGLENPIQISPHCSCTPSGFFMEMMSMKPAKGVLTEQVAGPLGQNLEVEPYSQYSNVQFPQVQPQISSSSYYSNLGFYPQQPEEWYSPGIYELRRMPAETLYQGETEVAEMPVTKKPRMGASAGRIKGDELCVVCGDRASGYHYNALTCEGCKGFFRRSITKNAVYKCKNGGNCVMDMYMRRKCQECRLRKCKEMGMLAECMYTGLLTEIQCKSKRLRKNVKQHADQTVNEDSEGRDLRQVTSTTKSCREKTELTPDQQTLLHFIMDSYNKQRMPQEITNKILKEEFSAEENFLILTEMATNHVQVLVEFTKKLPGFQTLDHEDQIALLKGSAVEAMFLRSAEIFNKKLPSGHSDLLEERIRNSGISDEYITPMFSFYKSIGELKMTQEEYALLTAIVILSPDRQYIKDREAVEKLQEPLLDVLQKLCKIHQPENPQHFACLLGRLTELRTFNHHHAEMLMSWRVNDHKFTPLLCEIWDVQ
Sequence of Peroxisome proliferator-activated receptor delta (Homo sapiens) (Q03181 whole entry, looked up): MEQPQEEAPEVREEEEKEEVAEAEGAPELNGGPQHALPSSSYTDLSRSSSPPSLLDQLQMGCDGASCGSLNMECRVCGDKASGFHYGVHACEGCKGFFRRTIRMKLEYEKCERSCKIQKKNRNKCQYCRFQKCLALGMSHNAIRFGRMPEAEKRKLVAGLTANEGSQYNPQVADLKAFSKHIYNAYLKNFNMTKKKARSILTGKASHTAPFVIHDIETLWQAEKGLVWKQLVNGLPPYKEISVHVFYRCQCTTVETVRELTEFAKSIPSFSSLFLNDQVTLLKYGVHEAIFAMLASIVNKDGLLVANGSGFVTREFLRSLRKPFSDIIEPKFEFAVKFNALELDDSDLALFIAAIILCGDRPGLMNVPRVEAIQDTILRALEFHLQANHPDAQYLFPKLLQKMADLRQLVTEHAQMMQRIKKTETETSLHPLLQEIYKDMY
Sequence of Glutathione peroxidase 1 (Homo sapiens) (P07203 whole entry, looked up): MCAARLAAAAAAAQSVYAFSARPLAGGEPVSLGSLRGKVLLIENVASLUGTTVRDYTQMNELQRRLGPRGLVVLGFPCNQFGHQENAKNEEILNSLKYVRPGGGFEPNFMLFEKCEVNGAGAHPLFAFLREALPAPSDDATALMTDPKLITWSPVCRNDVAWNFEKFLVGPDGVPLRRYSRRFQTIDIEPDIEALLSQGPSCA

C[C@@H]1C[C@H]2[C@@H]3C[C@H](F)C4=CC(=O)C=C[C@]4(C)[C@@]3(Cl)[C@@H](O)C[C@]2(C)[C@H]1C(=O)COC(=O)C(C)(C)C
Potency [1]: inactive | Potency [2]: inactive | Potency [3]: inactive | Potency [4]: inactive | activity change, negative = inhibition [5, 9]: 1.93%

CN1C(=O)C[C@@H](C(=O)N[C@@H](Cc2cnc[nH]2)C(=O)N2CCC[C@H]2C(N)=O)NC1=O
Potency [1]: inactive | Potency [2]: inactive | Potency [3]: inactive | Potency [4]: inactive | activity change, negative = inhibition [5, 9]: -23.8%

CC(C)CC(NC(=O)CNC(=O)C(Cc1ccc(O)cc1)NC(=O)C(CO)NC(=O)C(Cc1c[nH]c2ccccc12)NC(=O)C(Cc1cnc[nH]1)NC(=O)C1CCC(=O)N1)C(=O)NC(CCCN=C(N)N)C(=O)N1CCCC1C(=O)NCC(N)=O (stereo not given)
Potency [1]: inactive | Potency [2]: inactive | Potency [3]: inactive | Potency [4]: inactive | activity change, negative = inhibition [5, 9]: -25.2%

C[C@H]1CNCCCN1S(=O)(=O)c1cccc2cncc(F)c12
Potency [1]: inactive | Potency [2]: inactive | Potency [3]: inactive | Potency [4]: inactive | activity change, negative = inhibition ([5]; at 27.1 µM (top of the series)): -27.6% | activity change, negative = inhibition ([5]; at 57.1 µM (top of the series)): -12.6%

C[N@+]12CCCC[C@@H]1CCC(=C(c1cccs1)c1cccs1)C2
Potency [1]: inactive | Potency [2]: inactive | Potency [3]: inactive | Potency [4]: inactive | activity change, negative = inhibition [5, 9]: -20.7%

CCCCCCCCCC(=O)OC1CC[C@H]2[C@@H]3CCC4=CC(=O)CC[C@@H]4[C@H]3CC[C@]12C (stereo not given in full)
Potency [1]: inactive | Potency [2]: inactive | Potency [3]: inactive | Potency [4]: inactive | activity change, negative = inhibition [5, 9]: 0.678% | Potency [6]: inactive

C=CCNc1c(O)cc2c(O)c1C[C@@H](C)C[C@H](OC)[C@H](O)[C@@H](C)/C=C(/C)[C@H](OC(N)=O)[C@@H](OC)/C=C\C=C(\C)C(=O)N2
Potency [1]: inactive | Potency [2]: inactive | Potency [3]: inactive | Potency [4]: inactive | Potency [5, 9]: 3.16 µM (active) | activity change, negative = inhibition [5, 9]: -94%

CCCCCCCCCCCCCCCCCC(=O)OCCO
Potency [1]: inactive | Potency [2]: inactive | Potency [3]: inactive | Potency [4]: inactive | activity change, negative = inhibition [5, 9]: -12.3%

c1ccc2ccccc2c1
activation [7]: 2.2% (inactive) and 1.82% (inactive) | outcome [8]: inactive | Potency [1]: inactive | Potency [2]: inactive | Potency [3]: inactive | Potency [4]: inactive | Potency [5, 9]: inactive

CS(=O)(=O)OCCCNCCCOS(C)(=O)=O
Potency [1]: inactive | Potency [2]: inactive | Potency [3]: inactive | Potency [4]: inactive | activity change, negative = inhibition [5, 9]: -19.8%

CCOc1cc(C(CS(C)(=O)=O)N2C(=O)c3cccc(NC(C)=O)c3C2=O)ccc1OC (stereo not given)
Potency [1]: inactive | Potency [2]: inactive | Potency [3]: inactive | Potency [4]: inactive | activity change, negative = inhibition [5, 9]: -21.8%

N[C@@H](C(=O)N[C@@H]1C(=O)N2C(C(=O)O)=C(Cl)CC[C@H]12)c1ccccc1
Potency [1]: inactive | Potency [2]: inactive | Potency [3]: inactive | Potency [4]: inactive | activity change, negative = inhibition [5, 9]: -20.1%

Reference: PubChem BioAssay (NCATS)
